HCMV antiviral: human cytomegalovirus inhibition; HFF cells, HCMV-luciferase reporter, 72 h; active compounds read low; activity change, negative = inhibition, % at 57.5 µM; 410,000 compounds, 4.5% hits; AID 1259415; in the data active means activity change below about -60%; inconclusive means no clear call, values can overlap the other calls; inactive means above about -39%
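Cell-based, HFFs, 1000 cells/well, 16 h 37C; cpds in DMSO + HCMV-luc, MOI 1 PFU/cell; 72 h 37C; OneGlo luminescence after 5 min RT; norm. to buffer vs Salinomycin 10uM.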
FMDV inh: blocks foot and mouth disease virus. FMDV antiviral cell-based qHTS. Potency, µM (titrated, usually from 57.9 µM), inactives show at the highest dose activity change, negative = inhibition, most hits filed as inhibitors. 410,000 compounds, 1.2% hits. AID 1159524; calls by dose curve; tested in HEK293T cells; further: read-out not given here; potency means the concentration at half of the fitted maximal effect; nearly all actives have a fitted effect of over 45% in size
Vaccinia mCherry: vaccinia inhibition (mCherry reporter) | Vaccinia virus mCherry reporter infection, fluorescence | Potency, µM (titrated, usually from 36.5 µM), for the others: at the top dose activity change, negative = inhibition, most hits filed as inhibitors | 310,000 compounds, 0.63% hits | AID 720579; calls by dose curve; tested in A549 cells; further: potency means the concentration at half of the fitted maximal effect; nearly all actives have a fitted effect of over 35% in size
HCV inh: HCV inhibition | Huh7.5.1 HCVcc-Cre infection, luciferase reporter, 44 h | AID 651820 | Potency, µM (series often up to 41.8 µM), inactives show top-dose activity change, negative = inhibition, usual class: inhibitors | 340,000 compounds, 3.4% hits; further: potency means the concentration at half of the fitted maximal effect
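HCVcc-Cre virus at an moi near 0.5 was added right after compound to cells cultured 4 h from seeding (1,000 cells/well). Luciferase activity was determined 44 h later, 15 min after substrate addition at RT.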
VACV Venus inh: inhibitors of vaccinia virus (Venus reporter) | Potency, µM (top dose mostly 36.5 µM), for the others: top-dose activity change, negative = inhibition, hits mostly inhibitors | Vaccinia virus Venus reporter expression, fluorescence | 330,000 compounds, 0.46% hits; calls by dose curve; tested in A549 cells; further: potency means the concentration at half of the fitted maximal effect; nearly all actives have a fitted effect of over 30% in size
Sm TGR inh: S. mansoni TGR enzyme inhibition | Q962Y6 | purified TGR, DTNB reduction, TNB absorbance 405 nm | Potency, µM (titrated, usually from 114 µM), without a hit: at the top dose activity change, negative = inhibition, usual class: inhibitors | 360,000 compounds, 3% hits | AID 485364; further: potency means the concentration at half of the fitted maximal effect; nearly all actives have a fitted effect of over 60% in size
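TGR 20 nM + NADPH 100 uM (dispensed conc.), cpd preinc 15 min RT; start with NADPH (500 uM addition) then DTNB (15 mM addition). Kinetic TNB absorbance, 405 nm filter. Four-parameter Hill fit across titration.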
* hit, by the source's call; i = inactive; ? = inconclusive; . = no result shown. Rows were chosen to be rich in hits. Some 9.3% of all compounds tested hit in one or more screens of this group. Unless noted, the call rests on the fitted dose curve; in most records, active means well fitted curve in the direction sought with a large enough effect; inconclusive means small, poorly fitted or top-dose-only effect, or another doubt; inactive means no such curve, though single readings can be large; an effect the other way counts as inactive or inconclusive. On the % scale 0 is the no-effect control and ±100 the full control effect.

SMILES | HCMV antiviral | FMDV inh | Vaccinia mCherry | HCV inh | VACV Venus inh | Sm TGR inh
CCc1ccc(CN2CCC(C(=O)Nc3ccc(Oc4ccccc4)nc3)CC2)o1 | -72* | ? | i | 11µM* | -23% | -33%
CC(C)[C@H](NC(=O)CCCn1nnc2ccccc2c1=O)C(=O)O | 15 | 0% | i | 1% | -5% | 40µM*
CCN(CC)S(=O)(=O)c1ccc(C)c(NC(=S)Nc2cccc(S(=O)(=O)N3CCCCCC3)c2)c1 | -77* | ? | i | ? | -20% | -26%
Cc1ccc(-c2csc(NC(=O)c3ccc(C)o3)n2)cc1 | -9 | -4% | -9% | ? | 13% | 2%
COc1ccccc1NC(=O)CN1CCC(n2nnc3cc(F)ccc32)CC1 | -10 | ? | . | ? | . | -3%
O=C(CNS(=O)(=O)c1ccc(Cl)c(C(F)(F)F)c1)NC1CCCCCC1 | -15 | 5% | . | -6% | . | 0%
CCCN(CCC)CCNC(=O)C1CCN(Cc2nc(-c3ccc(Cl)cc3)oc2C)CC1 | -9 | -5% | . | 0.79µM* | . | 0%
Cn1c(Oc2ccc3c(c2)OCO3)nc2c1c(=O)n(Cc1ccccc1)c(=O)n2C | 7 | ? | -12% | 24% | -14% | 4%
CC(=O)C1CCC2C3CCC4=CC(=O)CC[C@@]4(C)C3CC[C@]12C (stereo not given in full) | . | 22µM* | -10% | . | -9% | .
COc1ccc(Cc2[nH]n3c(=O)cc(C(C)C)nc3c2-c2ccccc2)cc1 | -73* | ? | ? | ? | -19% | .
c1cncc(-c2nc(-c3ccco3)cs2)c1 | 6 | 37% | -5% | 3% | -1% | 7.9µM*
Cc1cccc(Nc2sc(C(=O)c3ccc(Cl)cc3)c(N)c2C(N)=O)c1 | 17 | 8% | -12% | . | -3% | -12%
CC1CC2=C(NC(=S)NC2c2cccc(F)c2)/C(=C/c2cccc(F)c2)C1 (stereo not given) | -17 | ? | ? | 10µM* | ? | ?
CC(Oc1ccc(Br)cc1)C(=O)Nc1ccc(S(=O)(=O)NC2=NCCCCC2)cc1 (stereo not given) | -35 | 1% | -30% | -22% | -29% | .
COc1cccc(/C=N/NC(=O)CCc2ccccc2)c1 | 23 | . | -8% | -24% | -8% | -16%
O=c1c(O)c(-c2cc(O)c(O)c(O)c2)oc2cc(O)cc(O)c12 | ? | -19% | -11% | -19% | -14% | 3.5µM*
O=C1C(=O)N(CCN2CCOCC2)C(c2ccccn2)/C1=C(/O)c1ccc(F)cc1 (stereo not given) | -21 | 12% | 5% | 14% | 13% | 28µM*
Cc1cc2c(c(=O)n1CCCn1ccnc1)C(c1ccco1)C(C#N)=C(N)O2 (stereo not given) | -1 | -17% | . | 15% | . | 2%
Oc1cccc2cccnc12 | . | -7% | -15% | . | -12% | -24%
CCOc1ccc2nc(N3CCCC(C(=O)Nc4ccc(OC)c(Cl)c4)C3)sc2c1 (stereo not given) | 38 | 0% | -14% | . | -23% | 2%
Cc1cc(C)c2sc(NNC(=O)c3ccc(S(=O)(=O)N4CCc5ccccc5C4)cc3)nc2c1 | -106* | ? | 4.5µM* | 2.8µM* | 7.9µM* | -14%
Cc1cc(CNC(=O)c2cc(-c3ccccc3)nc3ccccc23)nn1C | 0 | -10% | -15% | -13% | -7% | 13%
N#Cc1nc(N2CCCC2)nc(N2CCCC2)n1 | ? | ? | ? | 7.1µM* | ? | 5%
Cc1ccccc1NC(=O)CSc1nc2ccccc2c2nc(CCn3c(C)nc4ccccc43)nn12 | -4 | ? | ? | . | ? | -5%
CC1(C)CC(NCCN2CCN(C3=CC(=C(C#N)C#N)CC(C)(C)C3)CC2)=CC(=C(C#N)C#N)C1 | -63* | -23% | . | ? | . | 0%
SMILES | HCMV antiviral | FMDV inh | Vaccinia mCherry | HCV inh | VACV Venus inh | Sm TGR inh
CC(=O)N1CCc2ccc(S(=O)(=O)N3CCc4ccccc43)cc21 | ? | -26% | . | 22µM* | . | -6%
COc1ccc(NS(=O)(=O)c2ccc(NC(=O)C3CC3)cc2)cc1 | -10 | -19% | i | 10µM* | -12% | -18%
O=C(COC(=O)c1ccc(Cl)c(S(=O)(=O)N2CCCCCC2)c1)Nc1ccccc1 | -10 | -9% | -12% | 36% | -6% | -10%
Cc1ccc2nc(CSc3nnc4ccccn34)cc(=O)n2c1 | 14 | 34% | 1% | 12% | -3% | 0%
O=C(COc1cnc2ccccc2n1)NCCC1=CCCCC1 | 27 | 3% | . | 8% | . | -3%
FC(F)Sc1ccc(NC(=S)NC2CCCCC2)cc1 | 7 | 44% | -29% | ? | -16% | -4%
O=C(CSc1cn(CCNC(=O)c2cccc(C(F)(F)F)c2)c2ccccc12)Nc1ccc2c(c1)OCCO2 | -83* | 25µM* | ? | . | ? | 6%
COc1ccccc1N1CCN(Cc2cc(Br)c(O)c3ncccc23)CC1 | -95* | -25% | ? | 4µM* | ? | 3.2µM*
COC(=O)Sc1nnc(-c2ccc(Br)cc2)o1 | . | . | . | . | . | 45µM*
O=C(CNS(=O)(=O)c1ccc([N+](=O)[O-])cc1)N/N=C\c1ccc(O)cc1 | ? | -15% | . | -5% | . | 5%
Cc1cccc(NC(=O)C(=O)NCC(c2ccc3c(c2)OCO3)N2CCN(c3ccccc3)CC2)c1 (stereo not given) | 27 | -25% | -9% | . | -6% | 17%
Cc1ccc(S(=O)(=O)c2nnn3c2nc(NC(C)c2ccccc2)c2sccc23)cc1 (stereo not given) | -71* | -30% | -26% | . | -16% | 0%
O=C1/C(=C/c2ccccc2Cl)SC(=S)N1CCCC(=O)N(CCO)c1ccccc1 | -91* | ? | . | 13µM* | . | 12%
O=C(CSc1nnc(SCc2cccc3ccccc23)s1)c1ccc2c(c1)OCO2 | -15 | -7% | -10% | 8% | -1% | 7%
O=C(O)c1ccc(-[n+]2c(-c3ccccc3)cc(-c3ccccc3)cc2-c2ccccc2)cc1 | 6 | 2% | i | -7% | 0% | 0%
Cc1cccc(N=C2NC(=O)/C(=C/c3cccnc3)S2)c1C | ? | -22% | . | 15% | . | 14%
CN(CC(=O)Nc1cccc(C(F)(F)F)c1)Cc1ccccc1 | -17 | -7% | -11% | -8% | -5% | -2%
Cc1ccccc1Cn1c(CN2CCN(c3cc(Cl)ccc3C)CC2)nc2c1c(=O)[nH]c(=O)n2C | -27 | ? | -26% | . | -18% | -5%
Oc1ccc(C[C@@H](CN2CCCC2CN2C(=S)NC[C@@H]2Cc2ccccc2)N2C[C@H](Cc3ccccc3)N(CC3CCCCC3)C2=S)cc1 (stereo not given in full) | -6 | -13% | -11% | . | -6% | .
O=C(C1=C[C@H](c2csc3ccccc23)C[C@H](OCc2ccc(CO)cc2)O1)N1CCN(Cc2ccccc2)CC1 | ? | 0% | ? | ? | ? | 14µM*
Cc1onc(-c2c(Cl)cccc2Cl)c1-c1nnc(-c2ccc(Cl)cc2)o1 | -12 | ? | -5% | 18µM* | -13% | 10%
Cc1cccc(N2N=C(C(=O)OCC(=O)c3ccccc3)CCC2=O)c1 | 8 | 4% | -13% | 17% | -1% | .
COC(=O)C1C(C(=O)OC)C1(c1ccccc1)c1ccccc1 (stereo not given) | 0 | -5% | -18% | 4% | -11% | 0%

Screening data: PubChem, National Center for Advancing Translational Sciences (NCATS)
